# In paper PMC5700166:
# Assays:
# [1] = target: T1, GST-Nv-NF-kB (Ser allele) (Nematostella vectensis, UniProt A7UNT2 2-411); test: protein-binding microarray (PBM); PBM: ~300 nM protein, 6 mM HEPES pH 7.8, 80 mM KCl, 0.5 mM EDTA, 0.5 mM EGTA, 6% glycerol, 35 ng/ul poly-dIdC, 1% milk, 1 h, room temperature; Ap Aiptasia and Nv Nematostella (sea anemones) / Co Capsaspora / Aq Amphimedon (sponge) / Dm Drosophila / Hu human; RHD is the Rel homology domain; high values mean tight binding; details: dsDNA, one strand shown
# T1 sequence: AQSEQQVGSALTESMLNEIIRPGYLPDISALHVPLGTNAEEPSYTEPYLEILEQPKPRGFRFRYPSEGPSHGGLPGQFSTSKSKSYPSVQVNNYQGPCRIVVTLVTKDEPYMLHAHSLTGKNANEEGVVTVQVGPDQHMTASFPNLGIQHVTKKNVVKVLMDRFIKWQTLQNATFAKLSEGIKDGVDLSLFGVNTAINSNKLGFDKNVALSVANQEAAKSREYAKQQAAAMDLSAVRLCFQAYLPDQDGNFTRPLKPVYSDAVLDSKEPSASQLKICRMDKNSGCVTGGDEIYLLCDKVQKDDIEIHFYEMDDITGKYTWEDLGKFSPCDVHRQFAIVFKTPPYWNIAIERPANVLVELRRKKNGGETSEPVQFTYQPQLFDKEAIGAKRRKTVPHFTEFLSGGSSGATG
# GST-Hu-p50 = GST-Hu-p50 (Homo sapiens, UniProt P19838 7-356); test: as above; details: dsDNA, one strand shown
# Sequence of GST-Hu-p50 (P19838 7-356): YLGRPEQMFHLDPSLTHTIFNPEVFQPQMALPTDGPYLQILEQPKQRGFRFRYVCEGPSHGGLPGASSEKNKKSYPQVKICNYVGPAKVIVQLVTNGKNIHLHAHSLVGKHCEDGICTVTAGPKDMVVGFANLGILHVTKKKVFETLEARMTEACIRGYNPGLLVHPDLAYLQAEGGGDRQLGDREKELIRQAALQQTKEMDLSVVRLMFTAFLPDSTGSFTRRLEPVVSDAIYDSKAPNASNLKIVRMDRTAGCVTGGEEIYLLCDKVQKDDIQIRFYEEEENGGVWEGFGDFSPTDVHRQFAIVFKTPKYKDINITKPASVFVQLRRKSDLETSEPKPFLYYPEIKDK
Sequence,binding signal [1] [z-score],binding signal (GST-Hu-p50) [z-score]
CCGATTAACATCAGGAATTCACCTGATGTTAATCGGGTCTTGATTCGCTTGACGCTGCTG,2.04,3.81
CCGATTAACATCAGGGAATGCACTGATGTTAATCGGGTCTTGATTCGCTTGACGCTGCTG,2.1,2.28
CCGATTAACATCAGGGGATTAGATGATGTTAATCGGGTCTTGATTCGCTTGACGCTGCTG,6.46,4.35
CCGATTAACATCAAAAAGGGAAATGATGTTAATCGGGTCTTGATTCGCTTGACGCTGCTG,6.22,3.72
CCGATTAACATCAGGGACCGCCCTGATGTTAATCGGGTCTTGATTCGCTTGACGCTGCTG,1.35,3.16
CCGATTAACATCAGGCCACCCCCTGATGTTAATCGGGTCTTGATTCGCTTGACGCTGCTG,2.48,3.82
CCGATTAACATCACGGACTCCCCTGATGTTAATCGGGTCTTGATTCGCTTGACGCTGCTG,4.46,3.34
CCGATTAACATCAAAAAATGCCCTGATGTTAATCGGGTCTTGATTCGCTTGACGCTGCTG,1.9,3.14
CCGATTAACATCAGGGTAAAACCTGATGTTAATCGGGTCTTGATTCGCTTGACGCTGCTG,3.53,2.56
CCGATTAACATCAGGGGCGCCCCTGATGTTAATCGGGTCTTGATTCGCTTGACGCTGCTG,4.55,4.9
CCGATTAACATCACAAATTCCCATGATGTTAATCGGGTCTTGATTCGCTTGACGCTGCTG,4.59,3.86
CCGATTAACATCAGGGAATATTATGATGTTAATCGGGTCTTGATTCGCTTGACGCTGCTG,5.41,3.86
CCGATTAACATCAGGGGGTAACCTGATGTTAATCGGGTCTTGATTCGCTTGACGCTGCTG,3.93,4.28
CCGATTAACATCAGACATTCCCATGATGTTAATCGGGTCTTGATTCGCTTGACGCTGCTG,2.32,1.02
CCGATTAACATCAGAAATGGGAATGATGTTAATCGGGTCTTGATTCGCTTGACGCTGCTG,1.7,1.72
CCGATTAACATCAACTCGGGAAATGATGTTAATCGGGTCTTGATTCGCTTGACGCTGCTG,2.66,1.46
CCGATTAACATCAAAGTACCCCCTGATGTTAATCGGGTCTTGATTCGCTTGACGCTGCTG,5.79,4.53
CCGATTAACATCAGGGAAAAGGATGATGTTAATCGGGTCTTGATTCGCTTGACGCTGCTG,4.08,1.47
CCGATTAACATCAAAAAATACCATGATGTTAATCGGGTCTTGATTCGCTTGACGCTGCTG,2.92,2.43
CCGATTAACATCAGGAACGCCCCTGATGTTAATCGGGTCTTGATTCGCTTGACGCTGCTG,1.92,3
CCGATTAACATCAGAAATCCCGCTGATGTTAATCGGGTCTTGATTCGCTTGACGCTGCTG,2.45,2.45
CCGATTAACATCAAAAACTCCCATGATGTTAATCGGGTCTTGATTCGCTTGACGCTGCTG,4.52,4.38
CCGATTAACATCAAGGGAATCCCTGATGTTAATCGGGTCTTGATTCGCTTGACGCTGCTG,5.4,4.17
CCGATTAACATCAAACAACCCCCTGATGTTAATCGGGTCTTGATTCGCTTGACGCTGCTG,4.83,5.05

Sequence,binding signal [1] [z-score],binding signal (GST-Hu-p50) [z-score]
CCGATTAACATCAGGGAGATACCTGATGTTAATCGGGTCTTGATTCGCTTGACGCTGCTG,1.75,3.08
CCGATTAACATCAACTAATTCCCTGATGTTAATCGGGTCTTGATTCGCTTGACGCTGCTG,4.35,2.11
CCGATTAACATCAAATTCCCTCGTGATGTTAATCGGGTCTTGATTCGCTTGACGCTGCTG,4.74,3.62
CCGATTAACATCAACTGGGAAAATGATGTTAATCGGGTCTTGATTCGCTTGACGCTGCTG,4.25,2
CCGATTAACATCAGGGAATTACATGATGTTAATCGGGTCTTGATTCGCTTGACGCTGCTG,4.68,3.82
CCGATTAACATCATCAGGGAAAATGATGTTAATCGGGTCTTGATTCGCTTGACGCTGCTG,5.74,2.83
CCGATTAACATCACCACTTTCCCTGATGTTAATCGGGTCTTGATTCGCTTGACGCTGCTG,5.06,3.47
CCGATTAACATCAAACACTCCCCTGATGTTAATCGGGTCTTGATTCGCTTGACGCTGCTG,4.23,3.6
CCGATTAACATCACAAATGGGAATGATGTTAATCGGGTCTTGATTCGCTTGACGCTGCTG,1.63,1.06
CCGATTAACATCAAGGAATTACCTGATGTTAATCGGGTCTTGATTCGCTTGACGCTGCTG,4.05,2.25
CCGATTAACATCAGGCAATTCCCTGATGTTAATCGGGTCTTGATTCGCTTGACGCTGCTG,3.97,3.86
CCGATTAACATCAAGCAACCCCCTGATGTTAATCGGGTCTTGATTCGCTTGACGCTGCTG,3.95,4.45
CCGATTAACATCAGTTCCCCCCATGATGTTAATCGGGTCTTGATTCGCTTGACGCTGCTG,5.19,4.95
CCGATTAACATCAGATTTCTCCCTGATGTTAATCGGGTCTTGATTCGCTTGACGCTGCTG,3.47,1.72
CCGATTAACATCAGGGAATGACCTGATGTTAATCGGGTCTTGATTCGCTTGACGCTGCTG,1.65,2.08
CCGATTAACATCAGGAATATTCCTGATGTTAATCGGGTCTTGATTCGCTTGACGCTGCTG,1.09,1.36
CCGATTAACATCAGAGAAGTCCCTGATGTTAATCGGGTCTTGATTCGCTTGACGCTGCTG,5.95,5.25
CCGATTAACATCACCCAACCCCCTGATGTTAATCGGGTCTTGATTCGCTTGACGCTGCTG,3.73,4.28
CCGATTAACATCAAGTATTCCCATGATGTTAATCGGGTCTTGATTCGCTTGACGCTGCTG,2.35,1.64
CCGATTAACATCAGGGGGTGATATGATGTTAATCGGGTCTTGATTCGCTTGACGCTGCTG,4.45,3.97
CCGATTAACATCAGGGGGTGAAATGATGTTAATCGGGTCTTGATTCGCTTGACGCTGCTG,4.3,4.19
CCGATTAACATCAGGAAAACACCTGATGTTAATCGGGTCTTGATTCGCTTGACGCTGCTG,3.23,4.77
CCGATTAACATCAAGAATTCCCATGATGTTAATCGGGTCTTGATTCGCTTGACGCTGCTG,5.01,4.34
